Out of some 290,000 compounds screened, about 150 (0.052%) were called active.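 The calls were made as follows: active = inhibition of at least 50% with at least 30 cells and total cytoplasm GFP at most 10,000,000; inconclusive = under 30 cells or total GFP of 10,000,000 plus; inactive = the rest.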 For the sample, actives were picked, then their nearest neighbours and some compounds at random. Measured potencies and affinities stand elsewhere.

The target in the test is G-protein coupled receptor 35 (Homo sapiens) (UniProt Q9HC97). Nature of the test: GPR35 antagonists blocking zaprinast-driven arrestin recruitment, primary screen, imaging, U2OS, beta-arrestin-GFP, zaprinast agonist (AID 2058). The following applies: U2OS GPR35 beta-arrestin-GFP translocation imaging, zaprinast antagonism; at 10 µM; active compounds read high. On the technique in general: Recruitment of arrestin is a read-out of receptor activation apart from second messengers.
Chain of G-protein coupled receptor 35 (Homo sapiens) (Q9HC97 whole entry, looked up): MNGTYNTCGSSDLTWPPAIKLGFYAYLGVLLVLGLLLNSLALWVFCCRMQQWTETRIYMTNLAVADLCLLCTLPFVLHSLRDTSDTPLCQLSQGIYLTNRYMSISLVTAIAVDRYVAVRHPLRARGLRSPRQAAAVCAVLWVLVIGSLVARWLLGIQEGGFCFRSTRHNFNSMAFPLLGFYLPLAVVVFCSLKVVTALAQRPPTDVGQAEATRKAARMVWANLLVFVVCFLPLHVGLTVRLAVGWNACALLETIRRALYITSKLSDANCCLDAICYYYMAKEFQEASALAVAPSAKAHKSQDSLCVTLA
For `Cc1ccc2nc(/C(C#N)=C/c3ccc(O)c(O)c3)[nH]c2c1`, the inhibition was -1.2% (inactive).

As to `CN1CC=C2C(C#N)=C(N)C(C#N)(C#N)[C@H](c3cccc(Cl)c3)C2C1` (stereo partly specified), the inhibition is 101% (active). Take `NC(=O)c1cc2cc([N+](=O)[O-])ccc2oc1=O`: the inhibition is -20% (inactive). With `CC(NC(=O)Cn1nc(C(=O)O)c2ccccc2c1=O)C12CC3CC(CC(C3)C1)C2` (stereo unspecified), the inhibition is 8% (inactive).

With `O=C(CCN1C(=O)/C(=C\C=C\c2ccccc2)SC1=S)Nc1ccc(C(=O)O)cc1`, the inhibition was 1.6% (inactive). For the compound `CC(C)CCN1CCNC(=O)C1CC(=O)NCCCN1CCOCC1` (stereo unspecified), the inhibition was -0.8% (inactive). For `CC(C)(C)[C@H]1C=C(C(=O)NCc2nc3ccccc3[nH]2)O[C@@H](OCc2ccc(CO)cc2)C1`, the inhibition was 9.8% (inactive). In the case of `Cc1nc(CC(=O)O)c(-c2ccccc2)s1`, the inhibition was -2.4% (inactive). For `CCc1nnc(NS(=O)(=O)c2ccc(NC(=S)NC(=O)/C=C/c3ccc(F)cc3)cc2)s1`, the inhibition was 11.3% (inactive). With `O=C(CSc1nnc(C2CCCCC2)o1)N1CCCCC1`, the inhibition is 11.7% (inactive). The result for `CC(=O)c1ccc(NC(=O)CCCN2C(=O)/C(=C/C(C)=C/c3ccccc3)SC2=S)cc1` reads 19.4% (inactive); that for `CC(=O)NNC(=O)CN1C(=O)/C(=C/c2ccccc2)SC1=S`, -0.2% (inactive).

With `O=C(Nc1cccc(-c2cn3ccccc3n2)c1)c1cc2ccccc2oc1=O`, the inhibition is -3.4% (inactive). As to `N#Cc1cccc(NC(=O)NCCc2c[nH]c3ccccc23)c1`, the inhibition was -5.4% (inactive). In the case of `Nc1nonc1-n1nnc(C(=O)N/N=C/c2ccc(OCc3ccc(F)cc3)cc2)c1COc1ccccc1` it was 5.9% (inactive); in that of `COc1c(S(=O)(=O)Nc2cccnc2)ccc(Cl)c1Cl`, 0.5% (inactive); in that of `Cc1cc(N2C(=O)C(O)=C(C(=O)c3ccc(C)o3)C2c2ccc([N+](=O)[O-])cc2)no1` (stereo unspecified), 4.2% (inactive). In the case of `Cc1ccc(C(=O)C(C)OC(=O)c2cc3cc([N+](=O)[O-])ccc3oc2=O)cc1` (stereo unspecified) it was -8.8% (inactive); in that of `CN(C)c1nc(N2CCN(c3ccccc3)CC2)c(C#N)c(=O)o1`, 16.3% (inactive); in that of `O=c1ccc2cc3c4c(c2o1)CCCN4CCC3`, 22.1% (inactive). Turning to `Cn1c(=O)n(CC(=O)N2CCOCC2)c2ccccc21`, the inhibition is -9.9% (inactive). Take `CCOc1ccccc1CNc1nnnn1C`: the inhibition was 2.8% (inactive).

As to `CCC(C(=O)O)n1nc(-c2ccccc2)c2cc(Cl)ccc21` (stereo unspecified), the inhibition was -3.2% (inactive). In the case of `O=C(CCCN1C(=O)/C(=C/c2ccco2)SC1=S)Nc1cccc(C(=O)O)c1` it was 5.8% (inactive). As to `CCC(=O)c1c[nH]c(C(=O)NCCc2ccccn2)c1`, the inhibition was -8% (inactive). As for `CCCOc1ccc([C@@H]2C3CN(C(=O)OCC)CC=C3C(C#N)=C(N)C2(C#N)C#N)cc1OC` (stereo partly specified), the inhibition is 16.5% (inactive). `COc1cc(/C=N/O)ccc1OCc1ccccc1Cl`: the inhibition was -5.4% (inactive).

With `CCN1CC=C2C(C#N)=C(N)C(C#N)(C#N)[C@H](c3cccc(OC)c3OC)[C@H]2C1`, the inhibition is 100% (active).

With `Cc1ccc(OC(C)C(=O)Nc2ccc(S(=O)(=O)Nc3nccs3)cc2)cc1` (stereo unspecified), the inhibition is -8.6% (inactive). `COc1ccc(-c2nnn(CC(=O)N(CCCO)C(C(=O)NC3CCCC3)c3ccc(F)cc3)n2)cc1` (stereo unspecified): the inhibition was 4% (inactive). Regarding `N#C/C(=C/c1ccc(N2CCOCC2)o1)C(=O)NC1CCCCC1`, the inhibition is 9.2% (inactive).

What is called inhibition is the change of the read-out against control, counted positive when it falls.

These data come from PubChem BioAssay AID2058 (Sanford-Burnham Center for Chemical Genomics, 2009).
